L3MBTL1 inh: qHTS Assay for the Inhibitors of L3MBTL1 | Potency, µM (titrated, usually from 57.1 µM), for inactives: at the highest dose activity, negative = inhibition, hits mostly inhibitors | Lethal(3)malignant brain tumor-like protein 1 (Homo sapiens), Q9Y468 | AlphaScreen L3MBTL1–H3K9me1 peptide binding | hit rate 0.66% among 230,000; also: nearly all actives have a fitted effect of over 60% in size
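Displacement of a biotinylated histone H3(1-15) peptide monomethylated at Lys9 (75 nM) from L3MBTL1 (50 nM) was measured by AlphaScreen after a 30 min room-temperature compound incubation; cefsulodin titration served as intraplate control.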
RECQ1 inh-1: qHTS Assay for Inhibitors of RecQ-Like Dna Helicase 1 (RECQ1) | ATP-dependent DNA helicase Q1 (Homo sapiens), P46063 | RECQ1 DNA unwinding, red fluorescence kinetic read | Potency, µM (titrated, usually from 57.3 µM), for inactives: at the highest dose activity, negative = inhibition, hits mostly inhibitors | hit rate 0.54% among 240,000 | AID 2549, 2010;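 also: plate controls were vehicle for no effect and no enzyme for full effect; nearly all actives have a fitted effect of over 30% in size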
Target sequence (P46063 whole entry, looked up): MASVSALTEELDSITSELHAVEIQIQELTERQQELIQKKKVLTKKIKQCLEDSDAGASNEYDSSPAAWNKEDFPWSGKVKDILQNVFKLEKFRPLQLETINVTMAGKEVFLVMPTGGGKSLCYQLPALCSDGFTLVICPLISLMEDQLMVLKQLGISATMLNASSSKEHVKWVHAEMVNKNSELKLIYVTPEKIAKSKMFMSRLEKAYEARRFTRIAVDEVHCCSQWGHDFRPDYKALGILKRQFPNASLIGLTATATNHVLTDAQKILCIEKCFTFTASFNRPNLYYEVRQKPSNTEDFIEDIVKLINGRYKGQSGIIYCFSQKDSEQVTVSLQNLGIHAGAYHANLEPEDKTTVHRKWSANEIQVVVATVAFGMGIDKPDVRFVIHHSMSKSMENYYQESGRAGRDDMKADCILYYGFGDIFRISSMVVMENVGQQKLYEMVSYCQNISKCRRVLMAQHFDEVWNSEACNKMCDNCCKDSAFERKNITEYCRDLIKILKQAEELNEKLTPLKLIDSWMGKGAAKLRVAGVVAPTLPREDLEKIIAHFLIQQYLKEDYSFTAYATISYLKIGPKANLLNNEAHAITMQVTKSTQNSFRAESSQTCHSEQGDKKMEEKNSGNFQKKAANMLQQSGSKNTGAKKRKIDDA
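RECQ1T1 50 nM; forked duplex (20 bp + 30-nt ss tails) 200 nM, ATP 2 mM final; pH 8.0, 2 mM MgCl2, 2.5 ug/ml poly(dI-dC); 15 min compound preincubation; discontinuous kinetic read over 2 h at RT.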
APEX1 inh: qHTS Assay for Inhibitors of the Human Apurinic/apyrimidinic Endonuclease 1 (APE1); hit rate 0.35% among 350,000; Potency, µM (top dose mostly 65.8 µM), inactives show at the highest dose activity change, negative = inhibition, actives largely listed as inhibitors; recombinant APE1, TAMRA/BHQ-2 abasic DNA cleavage fluorescence;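 also: plate controls were vehicle for no effect and reference inhibitor for full effect; nearly all actives have a fitted effect of over 55% in size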
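Enzyme (0.75 nM final) and test compound are incubated 15 min at room temperature before adding 50 nM quenched THF abasic-site duplex. Cleavage dequenches TAMRA, followed at 525/598 nm over three reads one minute apart.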
BLM inh: qHTS Assay for Inhibitors of Bloom's syndrome helicase (BLM) | recombinant BLM DNA unwinding, fluorescence dequenching | Potency, µM (series often up to 56.1 µM), for the others: at the highest dose activity change, negative = inhibition, hits mostly inhibitors | AID 2528, 2010 | hit rate 0.2% among 350,000 | RecQ-like DNA helicase BLM (Homo sapiens), P54132;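 also: plate controls were vehicle for no effect and no enzyme for full effect; nearly all actives have a fitted effect of over 35% in size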
RECQ1 conf: Confirmation qHTS Assay for Inhibitors of RecQ-Like Dna Helicase 1 (RECQ1). shares compounds with RECQ1 inh-1. RECQ1 helicase DNA unwinding, fluorescence. Potency, µM (doses to about 229 µM), inactives show at the top dose activity change, negative = inhibition, hits mostly inhibitors. hit rate 28% among 610; also: nearly all actives have a fitted effect of over 45% in size
RECQ1 ADP FP: Counterscreen for RECQ1 Inhibitors: ADP Fluorescence Polarization Displacement Assay. Potency, µM (series often up to 228 µM), inactives show top-dose activity change, negative = inhibition, most hits filed as inhibitors. hit rate 27% among 530. AID 2711, 2010. shares compounds with RECQ1 inh-1. ADP fluorescence polarization displacement counterscreen; also: nearly all actives have a fitted effect of over 45% in size
RECQ1 inh-2: Confirmation qHTS Assay for Inhibitors of RecQ-Like Dna Helicase 1 (RECQ1) - Round 2 Cherry Picks; shares compounds with RECQ1 inh-1; recombinant RECQ1 DNA unwinding, red fluorescence; Potency, µM (doses to about 119 µM), for inactives: at the top dose activity, negative = inhibition, most hits filed as inhibitors; hit rate 15% among 1,100; AID 504841, 2011; also: nearly all actives have a fitted effect of over 50% in size
* = called active by the depositor; i = inactive; ? = inconclusive; · = not tested or not shown; ! = repeats disagree; [ ] = dose if it differs, or a comment. This is a sample that favours compounds with a hit; in the whole collection about 0.78% have one here. Calls follow the shape of the dose curve; as a rule, active = well fitted curve in the direction sought with a large enough effect; inconclusive = small, poorly fitted or top-dose-only effect, or another doubt; inactive = no such curve, though single readings can be large; an effect the other way counts as inactive or inconclusive. Unless noted, % is scaled to controls: 0 for no effect and ±100 for the full control effect; potency is read from the fitted curve at half-maximal effect.

SMILES	L3MBTL1 inh	RECQ1 inh-1	APEX1 inh	BLM inh	RECQ1 inh-2	others
Cc1ccc(S(=O)(=O)/N=C2/NC(=O)/C(=C/c3ccc(Br)o3)S2)cc1	?	?	?	-6%	?
CC(C)CCn1c(O)c(N=Nc2ccccn2)c2ccccc21	-6%	-4%	1%	-2%	·
CO[C@H]1COC(=O)[C@H](C)NC(=O)C/C=C\[C@@H](C)[C@@H](NS(=O)(=O)c2ccc(C)cc2)COC(=O)[C@H](OCc2ccccc2)/C=C\[C@@H]1C	·	-6%[11.5 µM]	?	0%[12.4 µM]	·
COc1ccc(OC)c(Nc2nn3c(=O)c4ccccc4nc3s2)c1	·	·	-24%	·	·
Nc1cc(=O)[nH]c(SCC(=O)Nc2ccc3c(c2)CCC3)n1	-17%	?	?	-6%	-12%
O=c1[nH]c(Nc2ccccc2)cc2ccccc12	-47%	?	?	3%	?
COc1cc2c(c(OC)c1OC)-c1c(cc3c(c1OC)OCO3)CC(C)C(C)(O)C2OC(=O)c1ccccc1 (configuration not stated)	·	-3%	-1%	-7%	·
O=C(CSc1nc2ccc(Cl)cc2[nH]1)c1ccc2c(c1)OCO2	-2%	-17%	0%	2%	·
Brc1cc2c(cc1Br)OCCOCCOCCOCCO2	9%	-2%	4%	-3%	·
Oc1ccc(C2CNCCc3c2cc(O)c(O)c3Cl)cc1 (configuration not stated)	-5%	22µM*	-4%	-21%	·	RECQ1 conf=?;RECQ1 ADP FP=45µM*
N#Cc1nc(COc2ccccc2Cl)oc1N1CCCCCC1	-3%	-1%	0%	-7%	·
O=C(Cn1nc(C(=O)O)c2ccccc2c1=O)Nc1nc(-c2ccccc2)cs1	1%	i	-4%	-9%	·	RECQ1 conf=2%;RECQ1 ADP FP=7%
Cc1ccccc1CSc1nnc(NC(=O)Cc2cccs2)s1	?	40µM*	?	-21%	-29%
CCCc1nc2oc(C(=O)OCC)c(N)c2c2c1COC(C)(C)C2	-2%	?	?	0%	-9%
O=C(Nc1cc(C(=O)Nc2ccccc2C(=O)O)cc(C(=O)Nc2ccccc2C(=O)O)c1)c1ccccc1	·	·	0%	-8%	·
O=C(Nn1c(Cc2ccccc2)nc2ccccc2c1=O)c1c(O)c2cccc3c2n(c1=O)CCC3	9%	i	1%	-3%	·	RECQ1 conf=?;RECQ1 ADP FP=?
COCCn1c(C)cc(C(=O)CSc2nnc(-c3cccnc3)n2-c2ccccc2F)c1C	-9%	3.2µM*	1%	-12%	·	RECQ1 conf=?;RECQ1 ADP FP=50µM*
CCC(CC)C1C(C#N)=C(N)Oc2cc(C)oc(=O)c21 (configuration not stated)	·	-11%	17%	-5%	·
COC(=O)c1ccc([C@H]2Nc3ccc(S(=O)(=O)Nc4ccc(F)cc4)cc3[C@H]3C=CC[C@H]32)cc1	·	·	·	-21%	·
O=C(Cn1cnc2cc([N+](=O)[O-])ccc2c1=O)NC(c1ccccc1)c1ccccc1	-4%	?	12%	-7%	-5%
CCC(=O)[C@@]1(O)C(=O)N2C(=C3C(=O)OCCC31)N(Cc1ccccc1)C(C)=C(C(=O)OC)C2c1ccccc1 (some centres not stated)	·	0%[11.5 µM]	31%[12.4 µM]	4%[12.4 µM]	·
O=C(Cc1cnn(-c2ccccc2)c1)c1ccc(O)c(O)c1O	·	3.2µM*	?	-10%	·	RECQ1 conf=-2%[114 µM];RECQ1 ADP FP=30%[91.9 µM]
CCOc1ccc(NC(=O)Nc2ccc3nsnc3c2)cc1	-1%	i	?	-5%	·
O=C(C1CC1)N1CCN=C1SCc1cccc(F)c1	5%	?	6%	3%	?
CC(C)(C)C(=O)OCC(=O)[C@H]1CC[C@H]2[C@@H]3CCC4=CC(=O)CC[C@]4(C)[C@H]3CC[C@]12C	·	·	11%	·	·
SMILES	L3MBTL1 inh	RECQ1 inh-1	APEX1 inh	BLM inh	RECQ1 inh-2	others
COc1ccc(C2=CC3=C(Br)C(=O)C(C)(OC(=O)C4CCCC4)C(=O)C3=CO2)cc1 (configuration not stated)	·	3%	-1%	-4%	·
COC(=O)C1=C(C(=O)OC)[C@@H]2Nc3ccccc3[C@@]23C[C@@H](C(=O)OC)N(S(=O)(=O)c2ccc(C)cc2)C3=N1	·	?	2%[12.4 µM]	0%[12.4 µM]	·
COc1ccccc1-n1c(SCC(=O)O)nnc1-c1ccc(S(=O)(=O)N2CCCCC2)cc1	·	-1%	3%	0%	·	RECQ1 conf=3%;RECQ1 ADP FP=2%
O=C(O)[C@H](O)[C@@H](O)[C@H](O[C@@H]1O[C@H](CO)[C@H](O)[C@H](O)[C@H]1O)[C@H](O)CO	·	·	1%[21 µM]	·	·
Cc1cccc(NCc2nc3ccccc3n2CCOc2ccccc2C)c1	·	·	·	-6%	·
Cc1c(-n2c(SC(C)C(=O)NC(N)=O)nc3ccccc3c2=O)c(=O)n(-c2ccccc2)n1C (configuration not stated)	3%	-2%	4%	4%	·	RECQ1 conf=1%;RECQ1 ADP FP=5%
COC1=C(Nc2ccc(O)cc2)C(=O)c2ccccc2C1=O	?	?	?	-10%	-10%
Cc1cccc(Cn2c(SCc3ccc(C(=O)NCCc4ccccc4)cc3)nc3cccnc32)c1	·	·	·	-3%	·

Screens (PubChem BioAssay)
